# Assay results taken from publication PMC7862700, “An all-to-all approach to the identification of sequence-specific readers for epigenetic DNA modifications on cytosine”.
# Tests used:
# Assay in all cases: DAPPL (digital affinity profiling via proximity ligation, sequencing); 10 mM Tris-HCl pH 7.5, 50 mM NaCl, 1 mM DTT, 4% glycerol, room temperature, 30 min; GST-TFs on glutathione beads, 16-mer random dsDNA library, 0.1% formaldehyde crosslink after washing; high values mean tight binding
# FLI1 = molecular target: T1, FLI1 (Homo sapiens, UniProt Q01543 1-452); conditions: protein: recombinant; tags: N-terminal GST; dsDNA, one strand shown
# T1 sequence: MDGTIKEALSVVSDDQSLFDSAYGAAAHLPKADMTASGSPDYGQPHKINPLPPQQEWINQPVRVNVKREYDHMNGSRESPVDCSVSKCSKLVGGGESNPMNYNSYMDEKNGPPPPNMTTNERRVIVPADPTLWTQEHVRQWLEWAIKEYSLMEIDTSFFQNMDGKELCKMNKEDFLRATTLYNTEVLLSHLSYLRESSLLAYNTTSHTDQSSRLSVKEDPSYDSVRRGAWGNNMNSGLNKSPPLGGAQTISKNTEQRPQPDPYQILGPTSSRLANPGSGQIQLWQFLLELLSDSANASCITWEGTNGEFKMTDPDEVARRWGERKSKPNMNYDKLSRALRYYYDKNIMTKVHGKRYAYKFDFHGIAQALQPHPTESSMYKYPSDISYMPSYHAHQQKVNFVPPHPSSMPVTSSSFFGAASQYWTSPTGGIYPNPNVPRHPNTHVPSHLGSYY
# In short: (§1)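 Pools were built from human transcription factors expressed in yeast as GST fusions, captured on glutathione beads and DNA-barcoded, along with a tag-only sample. Incubation with 200 nmole of a 16-mer random double-stranded DNA library lasted 30 min at room temperature in Tris/NaCl/DTT/glycerol buffer, and was followed by washing, 0.1% formaldehyde crosslinking, proximity ligation, PCR amplification and Illumina NextSeq500 sequencing. Binding signal is the quotient of each hexamer's read frequency for a factor and its frequency for the tag-only sample.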
# ELK1 = molecular target: T2, ELK1 (Homo sapiens, UniProt P19419 1-428); conditions: protein: recombinant; tags: N-terminal GST; dsDNA, one strand shown
# T2 sequence: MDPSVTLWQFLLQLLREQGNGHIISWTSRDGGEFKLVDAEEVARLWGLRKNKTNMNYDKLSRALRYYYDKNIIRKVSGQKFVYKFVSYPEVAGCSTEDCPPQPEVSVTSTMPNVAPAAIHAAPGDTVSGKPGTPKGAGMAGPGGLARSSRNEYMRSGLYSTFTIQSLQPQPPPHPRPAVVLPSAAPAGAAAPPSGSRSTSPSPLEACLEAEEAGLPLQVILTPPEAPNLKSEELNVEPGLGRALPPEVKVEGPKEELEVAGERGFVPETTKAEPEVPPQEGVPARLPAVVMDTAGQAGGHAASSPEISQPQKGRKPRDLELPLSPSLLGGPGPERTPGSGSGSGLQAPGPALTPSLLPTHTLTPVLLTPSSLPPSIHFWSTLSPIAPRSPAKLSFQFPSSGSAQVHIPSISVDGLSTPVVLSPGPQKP
# In short: as §1
# GABPA = molecular target: T3, GABPA (Homo sapiens, UniProt Q06546 1-454); conditions: protein: recombinant; tags: N-terminal GST; dsDNA, one strand shown
# T3 sequence: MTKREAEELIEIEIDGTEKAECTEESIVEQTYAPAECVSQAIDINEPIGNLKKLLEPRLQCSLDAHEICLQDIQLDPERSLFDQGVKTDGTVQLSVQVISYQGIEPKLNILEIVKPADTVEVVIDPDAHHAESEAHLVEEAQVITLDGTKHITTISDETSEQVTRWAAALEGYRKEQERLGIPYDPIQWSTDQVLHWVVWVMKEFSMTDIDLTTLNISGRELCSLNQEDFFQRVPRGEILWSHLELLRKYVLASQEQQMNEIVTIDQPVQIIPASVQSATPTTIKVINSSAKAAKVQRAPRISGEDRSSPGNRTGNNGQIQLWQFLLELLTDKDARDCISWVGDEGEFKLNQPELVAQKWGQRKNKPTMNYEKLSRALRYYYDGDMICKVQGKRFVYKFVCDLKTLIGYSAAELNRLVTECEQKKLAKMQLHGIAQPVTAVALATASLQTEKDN
# In short: as §1
# ERG = molecular target: T4, ERG (Homo sapiens, UniProt P11308 1-479); conditions: protein: recombinant; tags: N-terminal GST; dsDNA, one strand shown
# T4 sequence: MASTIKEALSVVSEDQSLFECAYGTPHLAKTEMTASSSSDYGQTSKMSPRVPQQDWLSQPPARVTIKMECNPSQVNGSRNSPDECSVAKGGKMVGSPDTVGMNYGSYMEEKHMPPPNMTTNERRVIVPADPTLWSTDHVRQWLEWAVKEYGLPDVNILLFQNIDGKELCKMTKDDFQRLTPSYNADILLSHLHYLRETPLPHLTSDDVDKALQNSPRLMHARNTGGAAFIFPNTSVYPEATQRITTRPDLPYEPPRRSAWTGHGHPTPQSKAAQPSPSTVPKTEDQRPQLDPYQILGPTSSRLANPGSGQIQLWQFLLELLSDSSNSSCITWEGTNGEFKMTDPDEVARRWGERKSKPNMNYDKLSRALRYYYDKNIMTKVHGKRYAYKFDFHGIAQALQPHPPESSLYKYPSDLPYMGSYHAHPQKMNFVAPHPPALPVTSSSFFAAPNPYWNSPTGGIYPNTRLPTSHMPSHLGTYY
# In short: as §1
# ELF1 = ELF1 (Homo sapiens, UniProt P32519 1-619); conditions: protein: recombinant; tags: N-terminal GST; dsDNA, one strand shown
# Chain of ELF1 (P32519 whole entry): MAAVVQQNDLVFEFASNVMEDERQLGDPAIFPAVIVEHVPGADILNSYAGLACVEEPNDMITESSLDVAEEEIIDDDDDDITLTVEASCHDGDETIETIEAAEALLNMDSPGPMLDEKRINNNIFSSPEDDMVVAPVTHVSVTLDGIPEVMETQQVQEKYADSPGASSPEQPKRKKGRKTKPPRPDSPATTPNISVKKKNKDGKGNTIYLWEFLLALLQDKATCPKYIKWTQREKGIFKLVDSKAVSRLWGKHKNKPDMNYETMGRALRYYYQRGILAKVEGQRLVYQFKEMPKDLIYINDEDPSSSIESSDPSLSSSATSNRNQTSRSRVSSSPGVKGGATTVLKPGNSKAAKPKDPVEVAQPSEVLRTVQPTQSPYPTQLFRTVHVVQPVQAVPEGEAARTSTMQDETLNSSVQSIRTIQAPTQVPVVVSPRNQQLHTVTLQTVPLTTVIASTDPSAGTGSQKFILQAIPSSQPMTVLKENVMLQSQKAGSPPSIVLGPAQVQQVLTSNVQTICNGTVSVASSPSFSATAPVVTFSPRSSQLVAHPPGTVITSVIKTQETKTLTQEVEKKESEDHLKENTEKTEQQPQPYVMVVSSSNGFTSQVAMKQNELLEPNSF
# In short: as §1
# EHF = molecular target: T5, EHF (Homo sapiens, UniProt Q9NZC4 1-300); conditions: protein: recombinant; tags: N-terminal GST; dsDNA, one strand shown
# T5 sequence: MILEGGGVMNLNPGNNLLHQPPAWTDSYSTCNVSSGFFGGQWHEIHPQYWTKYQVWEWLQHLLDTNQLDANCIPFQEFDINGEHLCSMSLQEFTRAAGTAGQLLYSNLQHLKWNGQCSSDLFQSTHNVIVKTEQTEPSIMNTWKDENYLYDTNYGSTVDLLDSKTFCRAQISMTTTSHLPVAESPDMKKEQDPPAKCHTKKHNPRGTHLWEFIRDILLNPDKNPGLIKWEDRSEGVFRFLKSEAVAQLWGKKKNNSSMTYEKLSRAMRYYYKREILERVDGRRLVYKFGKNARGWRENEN
# In short: as §1
# SPI1 = SPI1 (Homo sapiens, UniProt P17947 1-270); conditions: protein: recombinant; tags: N-terminal GST; dsDNA, one strand shown
# In short: as §1
# SPIB = SPIB (Homo sapiens, UniProt Q01892 1-262); conditions: protein: recombinant; tags: N-terminal GST; dsDNA, one strand shown
# Chain of SPIB (Q01892 whole entry): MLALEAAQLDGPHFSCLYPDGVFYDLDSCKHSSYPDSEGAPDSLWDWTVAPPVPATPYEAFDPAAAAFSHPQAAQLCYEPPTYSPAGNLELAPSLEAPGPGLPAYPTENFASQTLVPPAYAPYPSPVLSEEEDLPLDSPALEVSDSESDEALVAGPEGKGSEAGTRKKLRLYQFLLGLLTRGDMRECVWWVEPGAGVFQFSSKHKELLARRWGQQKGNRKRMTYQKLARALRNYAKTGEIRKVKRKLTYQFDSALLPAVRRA
# In short: as §1
# ELK3 = molecular target: T6, ELK3 (Homo sapiens, UniProt P41970 1-407); conditions: protein: recombinant; tags: N-terminal GST; dsDNA, one strand shown
# T6 sequence: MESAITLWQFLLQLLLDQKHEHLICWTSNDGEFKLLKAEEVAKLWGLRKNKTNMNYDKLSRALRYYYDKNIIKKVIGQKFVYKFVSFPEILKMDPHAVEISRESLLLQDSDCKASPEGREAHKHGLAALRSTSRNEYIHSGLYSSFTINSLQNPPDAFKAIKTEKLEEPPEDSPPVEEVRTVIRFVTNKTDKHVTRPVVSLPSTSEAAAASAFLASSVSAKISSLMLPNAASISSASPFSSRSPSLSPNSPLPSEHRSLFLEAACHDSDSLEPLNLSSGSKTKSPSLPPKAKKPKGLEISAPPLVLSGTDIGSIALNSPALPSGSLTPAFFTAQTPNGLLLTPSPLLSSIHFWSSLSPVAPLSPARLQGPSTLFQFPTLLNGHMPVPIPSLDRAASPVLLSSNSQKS
# In short: as §1
# FEV = molecular target: T7, FEV (Homo sapiens, UniProt Q99581 1-238); conditions: protein: recombinant; tags: N-terminal GST; dsDNA, one strand shown
# T7 sequence: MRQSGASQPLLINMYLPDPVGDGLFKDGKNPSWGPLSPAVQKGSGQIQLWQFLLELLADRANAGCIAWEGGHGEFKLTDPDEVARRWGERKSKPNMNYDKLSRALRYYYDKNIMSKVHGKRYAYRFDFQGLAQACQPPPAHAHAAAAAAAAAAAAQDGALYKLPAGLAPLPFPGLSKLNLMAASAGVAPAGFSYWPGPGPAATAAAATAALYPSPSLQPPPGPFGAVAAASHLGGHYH
# In short: as §1
# ETV5 = ETV5 (Homo sapiens, UniProt P41161 1-510); conditions: protein: recombinant; tags: N-terminal GST; dsDNA, one strand shown
# Chain of ETV5 (P41161 whole entry): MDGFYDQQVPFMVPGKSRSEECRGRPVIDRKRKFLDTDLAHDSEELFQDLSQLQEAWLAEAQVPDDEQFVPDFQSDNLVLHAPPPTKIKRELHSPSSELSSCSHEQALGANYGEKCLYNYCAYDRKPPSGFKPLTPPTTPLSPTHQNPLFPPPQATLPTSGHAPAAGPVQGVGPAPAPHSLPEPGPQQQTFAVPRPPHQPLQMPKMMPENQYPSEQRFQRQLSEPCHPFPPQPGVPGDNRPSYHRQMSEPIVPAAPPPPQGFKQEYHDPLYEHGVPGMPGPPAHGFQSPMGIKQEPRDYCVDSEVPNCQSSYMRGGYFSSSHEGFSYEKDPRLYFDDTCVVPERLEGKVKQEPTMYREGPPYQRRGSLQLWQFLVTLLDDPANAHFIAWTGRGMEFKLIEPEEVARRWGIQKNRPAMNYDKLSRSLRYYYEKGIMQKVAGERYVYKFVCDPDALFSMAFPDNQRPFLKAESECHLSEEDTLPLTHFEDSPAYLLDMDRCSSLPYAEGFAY
# In short: as §1
# HSF1 = HSF1 (Homo sapiens, UniProt Q00613 1-529); conditions: protein: recombinant; tags: N-terminal GST; chain copies: 3; dsDNA, one strand shown
# Chain of HSF1 (Q00613 whole entry): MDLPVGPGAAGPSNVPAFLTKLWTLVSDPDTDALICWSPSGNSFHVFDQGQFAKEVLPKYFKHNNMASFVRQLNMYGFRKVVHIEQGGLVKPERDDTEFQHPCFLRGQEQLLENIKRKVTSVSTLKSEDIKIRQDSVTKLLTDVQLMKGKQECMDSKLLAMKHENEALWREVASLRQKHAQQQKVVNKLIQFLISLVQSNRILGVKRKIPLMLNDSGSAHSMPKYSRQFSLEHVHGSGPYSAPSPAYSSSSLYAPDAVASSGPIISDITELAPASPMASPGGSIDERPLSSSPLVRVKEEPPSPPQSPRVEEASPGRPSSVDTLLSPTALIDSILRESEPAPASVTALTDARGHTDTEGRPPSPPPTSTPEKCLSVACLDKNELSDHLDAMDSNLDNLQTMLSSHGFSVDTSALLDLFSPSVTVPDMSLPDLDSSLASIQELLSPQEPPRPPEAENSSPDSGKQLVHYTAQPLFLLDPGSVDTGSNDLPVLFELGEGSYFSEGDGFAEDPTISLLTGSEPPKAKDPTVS
# In short: as §1
# SPIC = molecular target: T8, SPIC (Homo sapiens, UniProt Q8N5J4 1-248); conditions: protein: recombinant; tags: N-terminal GST; dsDNA, one strand shown
# T8 sequence: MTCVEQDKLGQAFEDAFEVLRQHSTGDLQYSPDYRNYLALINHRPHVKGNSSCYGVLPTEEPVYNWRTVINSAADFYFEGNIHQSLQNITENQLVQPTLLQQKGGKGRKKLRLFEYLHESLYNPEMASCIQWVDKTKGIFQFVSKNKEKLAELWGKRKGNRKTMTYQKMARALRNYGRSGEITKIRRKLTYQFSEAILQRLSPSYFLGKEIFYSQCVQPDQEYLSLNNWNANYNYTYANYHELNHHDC
# In short: as §1
# ELF4 = ELF4 (Homo sapiens, UniProt Q99607 1-663); conditions: protein: recombinant; tags: N-terminal GST; dsDNA, one strand shown
# Chain of ELF4 (Q99607 whole entry): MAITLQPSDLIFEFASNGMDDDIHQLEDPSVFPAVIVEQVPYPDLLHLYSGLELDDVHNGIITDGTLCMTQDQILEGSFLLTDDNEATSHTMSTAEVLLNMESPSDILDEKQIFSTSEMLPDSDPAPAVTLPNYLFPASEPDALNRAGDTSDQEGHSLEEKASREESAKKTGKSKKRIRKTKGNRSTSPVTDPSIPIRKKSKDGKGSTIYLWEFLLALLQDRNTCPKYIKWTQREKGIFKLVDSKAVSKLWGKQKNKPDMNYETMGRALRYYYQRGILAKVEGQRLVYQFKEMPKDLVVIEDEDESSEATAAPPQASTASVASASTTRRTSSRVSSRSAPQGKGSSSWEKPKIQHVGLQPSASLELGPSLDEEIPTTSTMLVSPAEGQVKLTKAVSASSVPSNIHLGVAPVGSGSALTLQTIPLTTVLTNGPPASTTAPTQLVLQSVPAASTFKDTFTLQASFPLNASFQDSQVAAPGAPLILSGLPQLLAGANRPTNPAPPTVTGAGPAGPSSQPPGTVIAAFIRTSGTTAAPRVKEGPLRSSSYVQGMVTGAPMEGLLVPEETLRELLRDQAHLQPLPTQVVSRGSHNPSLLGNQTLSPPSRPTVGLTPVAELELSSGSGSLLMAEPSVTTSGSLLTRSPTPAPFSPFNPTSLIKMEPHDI
# In short: as §1
# ELK4 = molecular target: T9, ELK4 (Homo sapiens, UniProt P28324-2 1-405); conditions: protein: recombinant; tags: N-terminal GST; dsDNA, one strand shown
# T9 sequence: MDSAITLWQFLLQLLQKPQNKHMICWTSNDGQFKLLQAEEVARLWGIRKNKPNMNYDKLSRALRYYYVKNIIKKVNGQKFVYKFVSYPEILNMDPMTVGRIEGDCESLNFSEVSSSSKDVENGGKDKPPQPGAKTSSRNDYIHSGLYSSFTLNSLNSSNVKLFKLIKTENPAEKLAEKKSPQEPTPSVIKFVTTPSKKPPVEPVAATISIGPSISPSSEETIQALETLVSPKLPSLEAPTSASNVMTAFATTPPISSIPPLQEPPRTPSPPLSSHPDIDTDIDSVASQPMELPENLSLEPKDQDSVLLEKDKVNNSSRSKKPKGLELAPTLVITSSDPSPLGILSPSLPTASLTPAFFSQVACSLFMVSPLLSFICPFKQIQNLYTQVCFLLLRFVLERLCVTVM
# In short: as §1
# ETV2 = molecular target: T10, ETV2 (Homo sapiens, UniProt O00321 1-342); conditions: protein: recombinant; tags: N-terminal GST; dsDNA, one strand shown
# T10 sequence: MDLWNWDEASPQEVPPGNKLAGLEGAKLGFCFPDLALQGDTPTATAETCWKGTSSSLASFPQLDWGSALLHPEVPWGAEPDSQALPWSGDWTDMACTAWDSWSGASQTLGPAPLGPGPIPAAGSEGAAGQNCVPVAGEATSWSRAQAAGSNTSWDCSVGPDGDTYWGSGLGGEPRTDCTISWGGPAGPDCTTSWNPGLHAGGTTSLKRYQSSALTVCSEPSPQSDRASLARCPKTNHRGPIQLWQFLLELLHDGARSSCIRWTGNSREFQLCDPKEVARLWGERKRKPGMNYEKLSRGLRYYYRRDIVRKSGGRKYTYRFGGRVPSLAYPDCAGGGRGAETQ
# In short: as §1
# ELF3 = molecular target: T11, ELF3 (Homo sapiens, UniProt P78545 1-371); conditions: protein: recombinant; tags: N-terminal GST; dsDNA, one strand shown
# T11 sequence: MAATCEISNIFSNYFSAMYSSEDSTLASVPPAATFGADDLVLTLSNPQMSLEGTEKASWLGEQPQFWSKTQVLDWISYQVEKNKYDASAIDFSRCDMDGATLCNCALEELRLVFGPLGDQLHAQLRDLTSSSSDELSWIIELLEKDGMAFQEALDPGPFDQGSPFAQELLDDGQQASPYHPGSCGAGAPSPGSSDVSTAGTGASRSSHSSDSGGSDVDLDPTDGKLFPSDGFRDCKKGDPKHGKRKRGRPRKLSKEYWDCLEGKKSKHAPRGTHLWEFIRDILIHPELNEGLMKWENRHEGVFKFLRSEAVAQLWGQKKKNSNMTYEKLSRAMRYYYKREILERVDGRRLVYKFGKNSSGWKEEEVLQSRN
# In short: as §1
# CRX = CRX (Homo sapiens, UniProt O43186 1-299); conditions: protein: recombinant; tags: N-terminal GST; dsDNA, one strand shown
# Chain of CRX (O43186 whole entry): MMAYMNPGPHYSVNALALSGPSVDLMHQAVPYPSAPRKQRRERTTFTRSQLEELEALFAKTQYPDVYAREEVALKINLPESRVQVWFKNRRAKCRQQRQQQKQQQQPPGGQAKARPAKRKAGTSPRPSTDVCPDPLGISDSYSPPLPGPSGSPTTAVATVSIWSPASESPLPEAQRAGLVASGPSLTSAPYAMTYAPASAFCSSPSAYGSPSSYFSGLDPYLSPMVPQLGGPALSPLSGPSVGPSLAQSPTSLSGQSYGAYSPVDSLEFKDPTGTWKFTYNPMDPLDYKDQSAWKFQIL
# In short: as §1
# ETV1 = ETV1 (Homo sapiens, UniProt P50549 1-477); conditions: protein: recombinant; tags: N-terminal GST; dsDNA, one strand shown
# Chain of ETV1 (P50549 whole entry): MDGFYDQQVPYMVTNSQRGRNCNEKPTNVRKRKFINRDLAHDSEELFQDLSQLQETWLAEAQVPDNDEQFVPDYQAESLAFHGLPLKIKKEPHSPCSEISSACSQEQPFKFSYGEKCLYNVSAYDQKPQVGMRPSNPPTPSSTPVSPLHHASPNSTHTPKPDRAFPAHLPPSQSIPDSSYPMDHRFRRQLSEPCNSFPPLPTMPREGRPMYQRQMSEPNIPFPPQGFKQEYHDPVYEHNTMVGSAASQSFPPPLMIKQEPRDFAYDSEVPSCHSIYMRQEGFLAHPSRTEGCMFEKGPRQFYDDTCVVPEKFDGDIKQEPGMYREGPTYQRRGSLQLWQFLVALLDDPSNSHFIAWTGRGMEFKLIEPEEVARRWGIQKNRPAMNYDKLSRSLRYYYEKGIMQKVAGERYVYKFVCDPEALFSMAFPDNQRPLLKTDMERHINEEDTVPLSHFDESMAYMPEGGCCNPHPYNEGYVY
# In short: as §1
sequence,measurement,setting,value
AATTTG,binding signal,FLI1,"1.35 fold enrichment (6-mer frequency, TF over GST control)"
same,binding signal,ELK1,"1.22 fold enrichment (6-mer frequency, TF over GST control)"
same,binding signal,GABPA,"1.33 fold enrichment (6-mer frequency, TF over GST control)"
same,binding signal,ERG,"1.26 fold enrichment (6-mer frequency, TF over GST control)"
same,binding signal,ELF1,"1.26 fold enrichment (6-mer frequency, TF over GST control)"
same,binding signal,EHF,"1.23 fold enrichment (6-mer frequency, TF over GST control)"
same,binding signal,SPI1,"1.33 fold enrichment (6-mer frequency, TF over GST control)"
same,binding signal,SPIB,"1.34 fold enrichment (6-mer frequency, TF over GST control)"
same,binding signal,ELK3,"1.12 fold enrichment (6-mer frequency, TF over GST control)"
same,binding signal,FEV,"1.39 fold enrichment (6-mer frequency, TF over GST control)"
same,binding signal,ETV5,"1.25 fold enrichment (6-mer frequency, TF over GST control)"
same,binding signal,HSF1,"1.26 fold enrichment (6-mer frequency, TF over GST control)"
same,binding signal,SPIC,"1.41 fold enrichment (6-mer frequency, TF over GST control)"
same,binding signal,ELF4,"1.26 fold enrichment (6-mer frequency, TF over GST control)"
same,binding signal,ELK4,"1.34 fold enrichment (6-mer frequency, TF over GST control)"
same,binding signal,ETV2,"1.16 fold enrichment (6-mer frequency, TF over GST control)"
same,binding signal,ELF3,"1.32 fold enrichment (6-mer frequency, TF over GST control)"
same,binding signal,CRX,"1.33 fold enrichment (6-mer frequency, TF over GST control)"
same,binding signal,ETV1,"1.28 fold enrichment (6-mer frequency, TF over GST control)"
